Sfp inh = Sfp phosphopantetheinyl transferase inhibition | Q9F4F7 | Biochemical Sfp PPTase activity, qHTS | Potency, µM, without a hit: largest response in the series, negative = inhibition, actives largely listed as inhibitors | actives 3.5% (n = 310,000) | AID 1490;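 further: the enzyme is Sfp with the accession as filed and its product quenches rhodamine fluorescence; 0% = enzyme reaction without inhibitor and -100% = no enzyme wells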
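With Hepes-Na pH 7.6 buffer containing 10 mM MgCl2, Sfp (15 nM) modified BHQ-2-YbbR (12.5 uM) using rhodamine-CoA (5 uM). Two reads 30 minutes apart at 525/598 nm yielded each well's rate.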
GRP78 ERSR act = induces the endoplasmic reticulum stress response in human glioma cells; U87-MG GRP78 promoter luciferase reporter, 16 h; Potency, µM, for the others: at the top dose activation, usual class: activators; actives 0.02% (n = 420,000); AID 602332; further: series mostly up to about 76 µM; % of control where 0% means no effect; nearly all actives have a fitted effect of over 35% in size
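ERSR induction read as luciferase luminescence (Bright-Glo, 10 min at room temperature) in stably transfected human U87-MG glioma cells exposed to compounds for 16 h, using GRP78 as sensor.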
ALOX12 inh = inhibitors of human 12S-lipoxygenase ALOX12; P18054; purified 12hLO, xylenol orange hydroperoxide absorbance; Potency, µM (series often up to 108 µM), for inactives: top-dose activity change, negative = inhibition, most hits filed as inhibitors; actives 1.1% (n = 580,000); AID 1671190; further: on the % scale 0 is the no-effect control and ±100 the full control effect
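Purified human 12hLO (150 nM final) in 25 mM Hepes, 0.01% Triton X-100, pH 7.0 was preincubated 15 min at room temperature with compound. Then 40 uM arachidonic acid was added, 30 min. Hydroperoxide was read by Fe-XO absorbance ratio 573/405 nm.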
G9a inh = blocks human histone lysine methyltransferase G9a | Potency, µM (titrated, usually from 102 µM), inactives show at the top dose activity, negative = inhibition, usual class: inhibitors | G9a H3K9 monomethylation, AlphaScreen, 2 h | actives 8.8% (n = 350,000); further: on the % scale 0 is the no-effect control and ±100 the full control effect; nearly all actives have a fitted effect of over 75% in size
Target sequence (Q96KQ7 913-1193 limits assumed): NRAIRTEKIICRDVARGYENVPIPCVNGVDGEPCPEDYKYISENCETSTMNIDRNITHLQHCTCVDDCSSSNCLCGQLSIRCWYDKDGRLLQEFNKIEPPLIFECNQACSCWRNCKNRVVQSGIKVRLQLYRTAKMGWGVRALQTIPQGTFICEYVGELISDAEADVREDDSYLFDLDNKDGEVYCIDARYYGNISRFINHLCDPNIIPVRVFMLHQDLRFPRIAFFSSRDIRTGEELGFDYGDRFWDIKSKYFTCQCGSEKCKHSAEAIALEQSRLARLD
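AlphaScreen detection with an anti-monomethyl H3K9 antibody quantified product after a 2 h room-temperature reaction containing 500 nM biotinylated H3K9 peptide, 20 µM SAM and 20 nM enzyme, which had been preincubated 15 min with compound.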
VDR inh = inhibitors of human vitamin D receptor. P11473. VDR-SRC2-3 peptide fluorescence polarization, 2 h. Potency, µM, for inactives: max response, negative = inhibition, hits mostly inhibitors. actives 0.93% (n = 400,000). AID 504847; further: on the % scale 0 is the no-effect control and ±100 the full control effect
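Inhibition of the VDR/SRC2-3 peptide interaction is quantified by fluorescence polarization. Compounds (23 nl, pintool) incubate with the reagents for 2 hours at ambient room temperature.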
An asterisk follows results filed as active; ? = inconclusive; . = no result given; ! = not active in a repeat; [ ] = dose if it differs, or a comment. Only a selection was taken, and hits are over-represented in it overall. The call rests on the fitted dose curve; in most records, active means well fitted curve in the direction sought with a large enough effect; inconclusive means small, poorly fitted or top-dose-only effect, or another doubt; inactive means no such curve, though single readings can be large; an effect the other way counts as inactive or inconclusive. Potency means the concentration at half of the fitted maximal effect.

SMILES | Sfp inh | GRP78 ERSR act | ALOX12 inh | G9a inh | VDR inh
CC(=O)Nc1c2c(nn1-c1ccccc1C)CS(=O)C2 (stereo not drawn) | 6.1% | -0.8% | -3.2% | 10.0% | ?
O=C(NC(=S)NNC(=O)c1ccccc1F)c1cccnc1 | ? | 1.2% | ? | 8.91µM* | 9.2%
O=C(/C=C/Nc1ccc(F)cc1F)c1cccs1 | ? | -12.3% | -23.8% | 14.1µM* | -7.2%
CCCCN1CCCc2cc(CN(CCCN3CCOCC3)C(=O)Nc3ccc(CC)cc3)ccc21 | . | -2.4% | ? | 8.91µM* | 19.6%
COC(=O)/C=C\C(C#N)(C#N)N=Cc1ccc(OC)cc1 | . | -8.2% | ? | . | 12.6µM*
COc1ccc(C(=O)NCc2ccc3c(c2)OCO3)c(OC)c1 | -11.9% | -2.5% | 11.0% | . | ?
O=C(OCC(=O)N1CCOCC1)c1cc2ccccc2oc1=O | . | -1.8% | 2.7% | 30.4%[12.7 µM] | 13.7%
CCOC(=O)C1=NN(C(C)=O)C2(CC(=O)N(c3ccc(C)c(C)c3)C2=O)C1 (stereo not drawn) | 0.7% | -2.7% | 4.3% | -5.7%[59 µM] | -15.3%
C#CCOCCOCCOCCNc1nc(N2CCN(C(=O)[C@H]([C@@H](C)O)n3cc(CCCCN)nn3)CC2)nc(N2CCN(C(=O)[C@H]([C@@H](C)CC)n3cc(CCCCN)nn3)CC2)n1 | . | 1.3% | ? | 0.5%[2.33 µM] | -3.5%
Cc1ccc(Cn2ncc3c2NC(=O)CC32C(=O)N(C)c3c(Cl)cccc32)cc1 (stereo not drawn) | . | . | -2.2% | . | .
CCOC(=O)CSc1nc2sc3c(c2c(=O)[nH]1)CC(C)(CC)OC3 (stereo not drawn) | 3.7% | ? | ? | 31.6µM* | -5.7%
COc1ccc(C(=O)ON=C2C=C(C)C(=O)C(C)=C2)cc1 | 15.4% | -3.0% | -3.0% | 5.7% | -10.7%
O=[N+]([O-])c1ccc(/C=N/N/C(=N/c2ccccn2)c2ccccn2)cc1 | 44.7µM* | -0.2% | 6.0%[57.4 µM] | 10.3%[12.7 µM] | -0.4%
Cc1[nH]c2ccc(F)cc2c1CC(=O)NCC(c1ccccc1)N1CCCC1 (stereo not drawn) | . | . | 2.2% | . | .
O=S(=O)(/N=c1\ssc(-c2ccccc2)c1Cl)c1ccccc1 | . | . | -13.4% | . | .
CN(Cc1ccco1)c1ccnc(-c2ccccc2C(F)(F)F)n1 | -6.9% | -4.9% | ? | -0.4%[0.501 µM] | 44.7µM*
CCOC(=O)c1ccc(NC(=O)c2nc3ccccc3nc2N2CCCCC2)cc1 | . | . | 16.1% | . | .
CCCNc1cc(=S)nc(N)[nH]1 | ? | 0.3% | ? | 0.631µM* | -5.9%
COc1ccccc1Oc1coc2cc(OCc3cccc(Cl)c3)ccc2c1=O | . | . | -18.4% | . | .
CSc1nsc(/C=C/Nc2ccc(Cl)cc2)c1C#N | -2.7% | 4.4% | 0.0% | -17.7%[12.7 µM] | 12.3%
CN1CCN(C(=O)c2cc3c(=O)n4ccccc4nc3s2)CC1 | 9.0% | 0.6% | -21.7% | 50.1µM* | -21.0%
Cc1ccc(NC(=S)C2=C(O)c3sccc3N(C)S2(=O)=O)cc1 | -28.2% | 3.3% | ? | 17.8µM* | -21.4%
CCc1noc(C)c1C(=O)Nc1ccc(C(C)C)cc1 | . | . | 30.9% | . | .
COc1ccc(NC(=O)/C(C#N)=C/c2c[nH]c3ccccc23)c(OC)c1 | . | . | 40.3% | . | .
CN(c1ccc(OCC(=O)OCC(=O)Nc2ccccc2)cc1)S(=O)(=O)c1cccs1 | 35.7% | -5.5% | -4.4% | 39.4%[59 µM] | 3.0%
SMILES | Sfp inh | GRP78 ERSR act | ALOX12 inh | G9a inh | VDR inh
O=C(C1=C(c2ccccc2)S(=O)(=O)CCO1)N(Cc1cccc(F)c1)c1ccccn1 | . | . | -8.9% | . | .
COc1ccc(NC(=O)Nc2sc(NS(=O)(=O)c3ccccc3)nc2C)cc1 | 44.7µM* | -1.5% | 22.4µM* | 50.1µM* | 32.6%
N[C@@H](Cc1cnc[nH]1)C(=O)O | ? | -0.8% | -0.9% | 5.97µM*! | -12.5%
CN(C)C(=O)C1CCC(C)(C(=O)O)C1(C)CI (stereo not drawn) | . | . | 39.8µM* | . | .
CCCC(=O)Nc1nnc(S(=O)(=O)N(C)Cc2ccco2)s1 | 44.7µM* | -3.7% | . | ? | ?
CC1=NN(c2ccccc2)C(=O)/C1=C\c1cn(CCC#N)nc1-c1ccc(Cl)cc1 | -5.8% | 0.1% | -6.8% | 4.47µM* | ?
N#CC1=C(N)OC2=C(C(=O)CCC2)C12CCN(C(=O)OCc1ccccc1)CC2 | -5.8% | 0.2% | ? | 50.1µM* | 3.0%
